Reference: PubChem BioAssay (NCATS)
Records with an inconclusive call do not appear. The source made the active and inactive calls. Unless noted, calls come from the whole dose curve; as a rule, active = well fitted curve in the direction sought with a large enough effect; inconclusive = small, poorly fitted or top-dose-only effect, or another doubt; inactive = no such curve, though single readings can be large; an effect the other way counts as inactive or inconclusive.

Tests used:
[1] = AP1 Signaling Pathway (AID 357; active = well fitted curve in either direction with a large enough effect, not every such curve was filed as active;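 note: ME-180 reporter cells stimulated with EGF at its EC50 level; % is set by controls: 0 for no effect and ±100 for the full control effect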); settings: ME-180 AP-1-bla reporter, EGF-induced, beta-lactamase ratio, 5 h; at 7.69 µM (top of the series) unless noted
In short: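 Read-out was the 460nm/530nm emission ratio (excitation 405nm) after CCF4 loading for 2.5 hours at room temperature. Cells carried an AP-1-driven beta-lactamase reporter, were stimulated with EC50 EGF plus compound for 5 hours, and AC50 values came from titrations.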

[2] = NFAT Signaling Pathway (AID 444; active = well fitted curve in either direction with a large enough effect, not every such curve was filed as active;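 note: carbachol stimulus at about its EC50 of 1 µM final; % is set by controls: 0 for no effect and ±100 for the full control effect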); settings: Jurkat NFAT-bla M1, carbachol, beta-lactamase ratio, 5 h; at 7.69 µM (top of the series) unless noted
In short: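 Jurkat cells carrying an NFAT-driven β-lactamase reporter and co-transfected muscarinic M1 receptor were treated with compound plus carbachol (1 uM final, an EC50 level) for 5 h at 37 °C. CCF4 loading followed for 1 h at RT; 460/530 nm ratio gave %activity.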

[3] = Stat Signaling Pathway (AID 446; active = well fitted curve in either direction with a large enough effect, not every such curve was filed as active;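 note: ME-180 cervical cancer cells given 40 pM IL-6 alongside compound; SIE-controlled beta-lactamase reporter measured as 460/530 nm FRET emission ratio; % is set by controls: 0 for no effect and ±100 for the full control effect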); settings: ME-180 SIE beta-lactamase reporter, IL-6 stimulated, 5 h; at 7.69 µM (top of the series) unless noted
In short: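 ME-180 cells carrying a SIE-driven beta-lactamase reporter are stimulated with 40 pM IL-6 for 5 h at 37C in the presence of compound. The 460/530 nm FRET substrate ratio is read after 2.5 h at RT. Data are normalised to 300 pM IL-6 and to 125 nM JAK inhibitor controls.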

[4] = target: Glucocorticoid receptor (Homo sapiens) (UniProt P04150); experiment: GR-GFP Redistribution (AID 450;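 active = compounds whose dose series gives a full or clear partial fitted curve of increased nuclear translocation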; note: potency is the fitted concentration of half-maximal effect); settings: U2OS GR-GFP nuclear translocation, laser cytometry, 2 h
Sequence of Glucocorticoid receptor (Homo sapiens) (P04150 whole entry, looked up, the tested form may be a part): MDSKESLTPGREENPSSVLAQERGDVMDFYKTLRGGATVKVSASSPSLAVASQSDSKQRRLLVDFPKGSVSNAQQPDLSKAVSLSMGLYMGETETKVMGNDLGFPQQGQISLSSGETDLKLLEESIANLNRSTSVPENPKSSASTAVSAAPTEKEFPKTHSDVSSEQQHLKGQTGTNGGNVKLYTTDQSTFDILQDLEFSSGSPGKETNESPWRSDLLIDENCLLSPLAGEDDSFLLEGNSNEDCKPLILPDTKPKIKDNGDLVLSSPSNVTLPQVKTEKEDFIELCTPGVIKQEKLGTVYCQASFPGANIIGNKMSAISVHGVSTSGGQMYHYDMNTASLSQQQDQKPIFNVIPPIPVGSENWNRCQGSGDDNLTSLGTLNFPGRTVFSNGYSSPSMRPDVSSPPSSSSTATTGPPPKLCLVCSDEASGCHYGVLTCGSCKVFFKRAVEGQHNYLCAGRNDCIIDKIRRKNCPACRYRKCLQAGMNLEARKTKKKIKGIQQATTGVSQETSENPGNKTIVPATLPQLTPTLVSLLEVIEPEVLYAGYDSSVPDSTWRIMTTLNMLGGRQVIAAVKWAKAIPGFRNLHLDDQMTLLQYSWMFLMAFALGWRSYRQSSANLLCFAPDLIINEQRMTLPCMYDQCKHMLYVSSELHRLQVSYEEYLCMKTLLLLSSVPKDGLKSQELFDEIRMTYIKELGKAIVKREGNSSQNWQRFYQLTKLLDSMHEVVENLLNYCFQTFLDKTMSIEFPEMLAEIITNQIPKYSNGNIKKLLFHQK

[5] = target: Glucocorticoid receptor (Homo sapiens) (UniProt P04150); experiment: GR-EFC Redistribution (AID 451; calls by dose curve; note: potency is the fitted concentration of half-maximal effect); settings: CHO-K1 GR-EFC translocation, beta-gal luminescence, 2 h
In short: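 CHO-K1 cells stably expressing nuclear-localized β-gal enzyme acceptor and GR fused C-terminally to the enzyme donor fragment; ligand-driven nuclear translocation restores β-gal by complementation. Compounds titrated up to 46 uM final, 2 h at 37 °C; luminescence read.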

[6] = target: Mitogen-activated protein kinase 10 (Mus musculus) (UniProt Q61831); experiment: JNK3 AlphaScreen Assay (AID 530; active = well fitted curve in either direction with a large enough effect, not every such curve was filed as active;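 note: kinase came from lysate of stimulated human HepG2 cells; signal reports phosphorylation of biotinylated GST-cJun 1-79 at Ser73 with 10 µM ATP; % is set by controls: 0 for no effect and ±100 for the full control effect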); settings: JNK3 lysate, c-Jun phosphorylation; series mostly up to 57.1 µM
In short: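 Inhibitors reduce antibody binding to phosphorylated biotin-cJun, lowering AlphaScreen luminescence. Lysates from HepG2 cells pre-activated by IL-1beta plus TNF-alpha supplied JNK3; compounds were titrated.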

[7] = target: 3',5'-cyclic-AMP phosphodiesterase 4B (Homo sapiens) (UniProt Q07343); experiment: qHTS Assay for Inhibitors of PDE-IV (AID 607; active = well fitted activation curve with a large enough effect in the main read-out, with a control signal flat, not every such curve was filed as active; note: % of control where 0% means no effect); settings: HEK293 ACTOne CNG channel cells, membrane potential fluorescence; series mostly up to 22.9 µM
Sequence of 3',5'-cyclic-AMP phosphodiesterase 4B (Homo sapiens) (Q07343 whole entry, looked up): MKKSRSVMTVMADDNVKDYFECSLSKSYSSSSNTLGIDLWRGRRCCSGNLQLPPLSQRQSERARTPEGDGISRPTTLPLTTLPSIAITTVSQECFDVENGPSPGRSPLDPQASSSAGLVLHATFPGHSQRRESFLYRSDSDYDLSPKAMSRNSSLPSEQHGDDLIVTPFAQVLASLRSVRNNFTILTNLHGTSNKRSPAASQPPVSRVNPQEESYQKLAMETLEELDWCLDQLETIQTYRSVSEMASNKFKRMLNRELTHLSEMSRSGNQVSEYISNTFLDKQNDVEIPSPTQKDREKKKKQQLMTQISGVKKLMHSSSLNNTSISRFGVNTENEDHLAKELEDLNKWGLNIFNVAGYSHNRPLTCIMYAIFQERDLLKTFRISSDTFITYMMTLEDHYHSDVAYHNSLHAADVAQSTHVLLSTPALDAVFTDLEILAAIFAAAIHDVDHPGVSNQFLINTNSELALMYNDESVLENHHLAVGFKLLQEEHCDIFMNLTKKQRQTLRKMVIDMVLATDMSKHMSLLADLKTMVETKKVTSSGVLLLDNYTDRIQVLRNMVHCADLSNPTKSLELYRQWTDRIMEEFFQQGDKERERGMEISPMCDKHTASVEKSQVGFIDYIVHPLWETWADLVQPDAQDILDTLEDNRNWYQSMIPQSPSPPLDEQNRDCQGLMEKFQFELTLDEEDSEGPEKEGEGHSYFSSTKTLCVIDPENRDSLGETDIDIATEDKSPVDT
In short: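 HEK293 ACTOne cells with CNG channel (1000/well), endogenous PDE4; membrane potential dye, compounds up to 22.9 uM final. Fluorescence Ex 535/Em 590; RO 20-1724 (100 uM final) as reference.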

[8] = target: Dual specificity protein kinase CLK4 (Homo sapiens) (UniProt Q9HAZ1); experiment: qHTS Assay for Inhibitors of CDC-like Kinase 4 (Kinase-Glo Assay) (AID 1770); settings: recombinant Clk4, Kinase-Glo ATP depletion luminescence; series mostly up to 66.7 µM; note: % is set by controls: 0 for no effect and ±100 for the full control effect; nearly all actives have a fitted effect of over 65% in size
Sequence of Dual specificity protein kinase CLK4 (Homo sapiens) (Q9HAZ1 whole entry, looked up): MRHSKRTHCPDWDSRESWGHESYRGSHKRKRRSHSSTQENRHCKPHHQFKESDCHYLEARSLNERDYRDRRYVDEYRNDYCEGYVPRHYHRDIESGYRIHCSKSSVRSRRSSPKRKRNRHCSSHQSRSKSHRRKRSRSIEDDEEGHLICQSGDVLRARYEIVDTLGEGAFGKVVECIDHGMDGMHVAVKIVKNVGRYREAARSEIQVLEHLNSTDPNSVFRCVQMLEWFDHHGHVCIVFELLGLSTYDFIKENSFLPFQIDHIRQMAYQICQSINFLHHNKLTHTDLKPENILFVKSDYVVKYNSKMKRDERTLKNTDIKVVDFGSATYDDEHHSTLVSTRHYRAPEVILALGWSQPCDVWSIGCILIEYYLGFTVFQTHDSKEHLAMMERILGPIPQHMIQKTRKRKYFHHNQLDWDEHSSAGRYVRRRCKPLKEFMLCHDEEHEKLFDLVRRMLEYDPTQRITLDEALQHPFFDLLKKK
In short: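 Recombinant human Clk4 (25 nM) phosphorylated RS repeat peptide (100 uM) with 1 uM ATP in Tris pH 7.5/MgCl2/EGTA/DTT/Triton buffer for 4.5 h at room temperature. Residual ATP was quantified by Kinase-Glo luciferase luminescence.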

[9] = target: Dual specificity protein kinase CLK4 (Homo sapiens) (UniProt Q9HAZ1); experiment: qHTS Assay for Inhibitors of CDC-like Kinase 4 (ADP-FP Assay) (AID 1795); settings: Transcreener ADP fluorescence polarization; series mostly up to 50 µM; note: % is set by controls: 0 for no effect and ±100 for the full control effect; nearly all actives have a fitted effect of over 60% in size
In short: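 Recombinant human Clk4 (6.25 nM) phosphorylated RS repeat peptide (100 uM) with 1 uM ATP in Tris pH 7.5/MgCl2/EGTA/DTT/Triton buffer for one hour. ADP was quantified by Transcreener competitive fluorescence polarization against an ADP calibration curve.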

[10] = target: Ubiquitin carboxyl-terminal hydrolase 1 (Homo sapiens) (UniProt O94782); experiment: Inhibitors of USP1/UAF1: Pilot qHTS (AID 504865); settings: purified USP1/UAF1, Ub-rhodamine cleavage fluorescence; series mostly up to 54.9 µM;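 note: rhodamine fluorescence freed from ubiquitin-rhodamine substrate followed over time; top concentration of the series differs between compounds; % is set by controls: 0 for no effect and ±100 for the full control effect; nearly all actives have a fitted effect of over 35% in size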
Sequence of Ubiquitin carboxyl-terminal hydrolase 1 (Homo sapiens) (O94782 whole entry, looked up): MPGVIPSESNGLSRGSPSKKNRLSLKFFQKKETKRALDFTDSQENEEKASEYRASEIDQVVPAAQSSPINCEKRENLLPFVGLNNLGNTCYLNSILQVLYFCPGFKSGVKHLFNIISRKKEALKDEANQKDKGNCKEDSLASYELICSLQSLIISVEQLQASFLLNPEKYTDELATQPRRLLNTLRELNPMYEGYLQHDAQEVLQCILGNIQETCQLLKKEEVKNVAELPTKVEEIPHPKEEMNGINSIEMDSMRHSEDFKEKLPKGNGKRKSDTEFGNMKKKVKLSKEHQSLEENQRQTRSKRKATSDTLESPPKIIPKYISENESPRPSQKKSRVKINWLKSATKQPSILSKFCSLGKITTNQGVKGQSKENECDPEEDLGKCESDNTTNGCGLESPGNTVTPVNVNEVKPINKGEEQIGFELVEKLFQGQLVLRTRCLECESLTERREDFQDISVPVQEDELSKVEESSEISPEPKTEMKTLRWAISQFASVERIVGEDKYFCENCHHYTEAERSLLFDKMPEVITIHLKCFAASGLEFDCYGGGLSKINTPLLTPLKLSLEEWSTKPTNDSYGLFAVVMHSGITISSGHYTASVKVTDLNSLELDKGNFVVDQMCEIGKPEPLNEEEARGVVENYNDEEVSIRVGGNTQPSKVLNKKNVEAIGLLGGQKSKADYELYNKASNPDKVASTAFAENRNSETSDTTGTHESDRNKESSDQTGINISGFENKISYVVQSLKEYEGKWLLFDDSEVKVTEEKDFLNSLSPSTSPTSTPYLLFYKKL
In short: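 USP1/UAF1 complex (1nM) preincubated with compound 15 min at room temperature, then Ub-Rho substrate (150nM final) added. Fluorescence read kinetically at 480/540 nm, 6 reads every 60 seconds. Buffer: 50mM HEPES pH 7.8, 0.5mM EDTA, 0.1 mg/ml BSA, 1mM TCEP, 0.01% Tween-20.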

[11] = Counterscreen qHTS for small molecule stabilizers of the endoplasmic reticulum resident proteome: GLuc-NoTag assay (AID 1508627); settings: Gaussia luciferase NoTag secretion counterscreen, luminescence, thapsigargin 100 nM for final 4 h; series mostly up to 76.4 µM;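 note: SH-SY5Y cells given compound then 100 nM thapsigargin to empty ER calcium; 0% = thapsigargin alone and -100% = DMSO vehicle control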
In short: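 SH-SY5Y cells stably expressing constitutively secreted GLuc (no SERCaMP tag) were pre-incubated 5 h, treated with compound for 19 h, then 100 nM thapsigargin for 4 h at 37C; medium GLuc read by coelenterazine luminescence.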

[12] = Cell Viability qHTS for small molecule stabilizers of the endoplasmic reticulum resident proteome (AID 1508629); settings: cell viability counter-screen, 100 nM thapsigargin for final 4 h
[13] = Primary qHTS for small molecule stabilizers of the endoplasmic reticulum resident proteome: Secreted ER Calcium Modulated Protein (SERCaMP) assay (AID 1508630); settings: SH-SY5Y GLuc-SERCaMP (Gaussia luciferase released on ER calcium loss) secretion, thapsigargin, luminescence; series mostly up to 38.4 µM; note: potency is the fitted concentration of half-maximal effect
In short: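 GLuc-SERCaMP-expressing SH-SY5Y cells, pretreated 16 h with compound, are challenged with thapsigargin to empty ER calcium stores; after 4 h, coelenterazine is added directly to the medium and luminescence is imaged.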

[14] = target: Lysosomal acid glucosylceramidase (Homo sapiens) (UniProt P04062); experiment: Glucocerebrosidase-p2 (AID 348; in the data active = potency below about 10 µM; note: potency is the fitted concentration of half-maximal effect); settings: purified GBA, blue fluorogenic substrate, 40 min
Sequence of Lysosomal acid glucosylceramidase (Homo sapiens) (P04062 whole entry, looked up): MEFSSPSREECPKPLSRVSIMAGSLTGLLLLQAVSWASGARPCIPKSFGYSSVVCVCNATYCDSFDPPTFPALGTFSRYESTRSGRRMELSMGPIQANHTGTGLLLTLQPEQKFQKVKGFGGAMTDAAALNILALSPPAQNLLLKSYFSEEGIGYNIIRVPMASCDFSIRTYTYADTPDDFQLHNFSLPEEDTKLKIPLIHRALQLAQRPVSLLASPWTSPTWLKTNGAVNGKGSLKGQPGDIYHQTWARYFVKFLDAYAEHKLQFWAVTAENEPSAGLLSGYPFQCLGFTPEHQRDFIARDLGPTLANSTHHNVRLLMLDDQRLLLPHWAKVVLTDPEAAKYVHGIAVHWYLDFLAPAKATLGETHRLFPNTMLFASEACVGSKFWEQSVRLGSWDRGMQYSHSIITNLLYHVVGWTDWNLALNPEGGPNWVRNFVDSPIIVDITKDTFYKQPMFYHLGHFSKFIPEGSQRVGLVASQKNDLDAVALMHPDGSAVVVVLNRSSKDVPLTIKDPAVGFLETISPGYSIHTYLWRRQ
In short: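 Compounds titrated from 0.6 nM upwards against 0.2 nM enzyme in pH 5.9 citric acid/KH2PO4, taurocholate, tween-20; blue fluorogenic substrate 80 uM, 40 min room temperature, stopped and read Ex 365/Em 440 for AC50.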

[15] = target: Cytochrome P450 1A2 (Homo sapiens) (UniProt P05177); experiment: p450-cyp1a2 (AID 410; calls by dose curve; note: potency is the fitted concentration of half-maximal effect;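 for activity change, negative = inhibition: -100% = full effect of reference inhibitor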); settings: recombinant CYP1A2, luciferin-ME demethylation, luminescence; series mostly up to 57 µM
Sequence of Cytochrome P450 1A2 (Homo sapiens) (P05177 whole entry, looked up): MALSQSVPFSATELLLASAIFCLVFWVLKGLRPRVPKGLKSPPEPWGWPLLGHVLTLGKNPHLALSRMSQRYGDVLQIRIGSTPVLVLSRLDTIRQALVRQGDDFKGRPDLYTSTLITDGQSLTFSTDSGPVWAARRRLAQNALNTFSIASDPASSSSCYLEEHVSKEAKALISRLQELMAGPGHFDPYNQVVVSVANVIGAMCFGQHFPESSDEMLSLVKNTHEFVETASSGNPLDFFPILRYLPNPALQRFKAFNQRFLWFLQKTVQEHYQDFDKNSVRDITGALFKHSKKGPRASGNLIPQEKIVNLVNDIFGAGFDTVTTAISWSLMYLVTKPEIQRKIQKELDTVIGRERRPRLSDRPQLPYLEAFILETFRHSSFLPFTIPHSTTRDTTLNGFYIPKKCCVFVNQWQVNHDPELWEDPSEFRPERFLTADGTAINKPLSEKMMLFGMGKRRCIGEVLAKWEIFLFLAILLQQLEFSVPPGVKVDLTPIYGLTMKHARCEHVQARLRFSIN
In short: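 Luminescent readout of luciferin formed from Luciferin-ME by human CYP1A2; data normalized against complete inhibition by 57 uM furafylline. Enzyme 20nM, substrate 100uM at Km, 100mM KPO4 buffer, 60 min reaction at room temperature.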

[16] = qHTS Assay for Lipid Storage Modulators (AID 1519; calls by dose curve); settings: Drosophila S3 cells, BODIPY lipid droplet/cell ratio, laser cytometry, cells loaded with oleic acid; for activity change, negative = inhibition: at 57.5 µM (top of the series)
In short: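 Cells seeded at 5,000 per well were treated with compounds over a concentration series and loaded with oleic acid (400 uM, as added). Lipid droplet fluorescence (488 nm excitation, 500-530 nm channel) was read by laser-scanning cytometry and normalized to 20 uM Triacsin C.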

[17] = target: Cytochrome P450 3A4 (Homo sapiens) (UniProt P08684); experiment: qHTS Assay for Activators of Cytochrome P450 3A4 (AID 885); settings: recombinant CYP3A4, Luciferin-PPXE luminescence, 60 min; series mostly up to 57.1 µM; note: nearly all actives have a fitted effect of over 65% in size
Sequence of Cytochrome P450 3A4 (Homo sapiens) (P08684 whole entry, looked up): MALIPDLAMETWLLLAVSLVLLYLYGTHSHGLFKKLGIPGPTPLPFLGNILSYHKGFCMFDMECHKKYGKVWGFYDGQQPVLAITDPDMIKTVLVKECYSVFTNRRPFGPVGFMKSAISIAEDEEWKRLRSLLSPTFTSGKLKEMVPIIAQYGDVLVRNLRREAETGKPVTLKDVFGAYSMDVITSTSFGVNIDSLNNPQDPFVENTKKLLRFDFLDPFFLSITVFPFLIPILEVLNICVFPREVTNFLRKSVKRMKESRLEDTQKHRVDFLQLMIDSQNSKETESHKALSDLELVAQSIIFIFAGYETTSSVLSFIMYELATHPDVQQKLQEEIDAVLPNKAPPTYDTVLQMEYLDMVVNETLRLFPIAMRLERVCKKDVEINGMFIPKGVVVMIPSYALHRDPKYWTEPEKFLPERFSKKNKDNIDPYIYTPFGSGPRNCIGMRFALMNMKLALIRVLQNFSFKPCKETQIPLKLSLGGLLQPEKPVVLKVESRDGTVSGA
In short: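 Human CYP3A4 (20 nM) with Luciferin-PPXE at 25 uM (its KM) in 200 mM KPO4; 10 min compound preincubation, then NADPH regeneration and 60 min reaction at RT. Luciferin read by luminescence; normalized to 57 uM ketoconazole full inhibition.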

[18] = Confirmatory qHTS for small molecule stabilizers of the endoplasmic reticulum resident proteome: Secreted ER Calcium Modulated Protein (SERCaMP) assay (AID 1508628); settings: SERCaMP secreted luciferase ER calcium/proteostasis reporter; series mostly up to 76.3 µM; note: nearly all actives have a fitted effect of over 40% in size; note: potency is the fitted concentration of half-maximal effect
In short: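 SH-SY5Y cells stably expressing GLuc-SERCaMP, treated 16 h with compound (primary 1.53, 7.67, 38.3 uM; confirmation 11 concentrations, up to 76.6 uM), then 100 nM thapsigargin for 4 h. Secreted Gaussia luciferase in medium read by coelenterazine luminescence.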

[19] = Confirmation and Secondary Assay for Modulators of Hemoglobin Beta Chain Splicing at IVS2 654 locus (AID 910); settings: HeLa EGFP-654 splicing reporter, GFP fluorescence, 48 h; series mostly up to 38.3 µM;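 note: per-well total GFP intensity by laser scanning cytometry after 2-day treatment; % of control where 0% means no effect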
In short: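 HeLa cells stably carrying EGFP interrupted by mutant beta-globin IVS2-654 intron (CMV-driven) were treated with compound for 2 days at 37C; corrected splicing was scored as total peak GFP intensity per well (488 nm excitation, 500-520 nm emission).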

[20] = Confirmation and Secondary Assay for Modulators of Hemoglobin Beta Chain Splicing at IVS2 705 locus (AID 930); settings: HeLa EGFP-705 splicing reporter, GFP fluorescence, 48 h; series mostly up to 38.3 µM;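 note: HeLa cells stably expressing the EGFP-705 splicing reporter; GFP fluorescence per well restored by corrected splicing of the IVS2-705 intron in EGFP; % of control where 0% means no effect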
In short: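 HeLa IVS2-705 EGFP reporter cells, 500/well, compound 2 d at 37C; correct splicing yields fluorescent EGFP. Control: 500 nM antisense PNA. Read-out: total peak GFP intensity.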

[21] = target: Cytochrome P450 2C19 (Homo sapiens) (UniProt P33261); experiment: qHTS Assay for Inhibitors and Substrates of Cytochrome P450 2C19 (AID 899); settings: recombinant CYP2C19, luciferin-H EGE luminescence; series mostly up to 57.1 µM; note: potency is the fitted concentration of half-maximal effect; nearly all actives have a fitted effect of over 60% in size
Sequence of Cytochrome P450 2C19 (Homo sapiens) (P33261 whole entry, looked up): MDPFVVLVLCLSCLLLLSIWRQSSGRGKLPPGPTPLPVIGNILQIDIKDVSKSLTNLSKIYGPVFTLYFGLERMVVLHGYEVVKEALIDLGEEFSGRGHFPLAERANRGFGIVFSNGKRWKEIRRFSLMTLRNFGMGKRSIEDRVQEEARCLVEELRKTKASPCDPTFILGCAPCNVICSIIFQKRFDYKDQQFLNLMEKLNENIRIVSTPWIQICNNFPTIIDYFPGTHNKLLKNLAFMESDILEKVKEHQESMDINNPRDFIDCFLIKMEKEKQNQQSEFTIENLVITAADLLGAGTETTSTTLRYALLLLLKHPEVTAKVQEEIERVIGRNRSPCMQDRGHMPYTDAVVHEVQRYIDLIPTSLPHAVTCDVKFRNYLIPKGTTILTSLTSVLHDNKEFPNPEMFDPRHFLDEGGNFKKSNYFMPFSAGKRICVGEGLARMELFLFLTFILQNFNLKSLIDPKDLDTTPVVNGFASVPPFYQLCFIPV
In short: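 NADPH-dependent conversion of Luciferin-H EGE (10uM, at KM) by 5nM enzyme in 50mM KPO4, 60 min at 37C following 10 min compound preincubation. Stopped with luciferin detection buffer; luminescence read after 20 min.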

[22] = qHTS Assay for Identification of Small Molecule Agonists for Hypoxia Response Element Signaling Pathway (AID 914; active = well fitted activation curve with a large enough effect in the signal ratio, with a control signal flat, not every such curve was filed as active; the % refers to the signal ratio; note: % of control where 0% means no effect); settings: ME-180 (cervical carcinoma) HRE-bla reporter, beta-lactamase ratio, CoCl2, 17 h; activation: stronger effect = higher value
In short: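 HRE-bla ME-180 assay for agonist-like enhancement of an EC50 CoCl2 stimulus: 17 h at 37 degrees Celsius, CCF4 for 2.5 h, ratiometric 460/530 nm signal converted to %Activity and fitted to AC50.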

[23] = target: Cytochrome P450 3A4 (Homo sapiens) (UniProt P08684); experiment: qHTS Assay for Inhibitors and Substrates of Cytochrome P450 3A4 (AID 884); settings: recombinant CYP3A4, Luciferin-PPXE luminescence; series mostly up to 57.1 µM; note: potency is the fitted concentration of half-maximal effect; nearly all actives have a fitted effect of over 50% in size
In short: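 20 nM human CYP3A4 with 25 uM Luciferin-PPXE (at KM) in 200 mM KPO4, preincubated 10 min with compound; NADPH regeneration started a 60 min RT reaction. Luciferin detected by luminescence, normalized to 57 uM ketoconazole as full inhibition.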

[24] = measured here: cell count channel max response
[25] = measured here: lipid channel max response

COc1ccc(Oc2ncc3nc(CCc4ccccc4)c(=O)n(C[C@H]4CCCO4)c3n2)cc1
inactive: activity change, negative = inhibition [1] -25.6% | activity change, negative = inhibition [2] -6.61% | activity, negative = inhibition [3] -17.3% | Potency [4] > 9.22 µM | Potency [5] > 46 µM | outcome [6] | Potency [7] | Potency [8] | Potency [9] | Potency [10] | Potency [11] | max response [12] 6.27%
active: Potency [13] 35.5 µM

O=C(c1cc(C(F)(F)F)cc(C(F)(F)F)c1)N1CCC2(CC1)CCN(c1ccccn1)CC2
1.85%: max response [16, 25]
10.4%: max response [16, 24]
inactive: Potency [14] 10.2 µM | activity change, negative = inhibition [1] -6.99% | Potency [15] | activity, negative = inhibition [3] -1.33% | Potency [5] > 46 µM | outcome [6] | Potency [7] | activity change, negative = inhibition [16] -8.11% | Potency [11] | max response [12] 25.1%

COCCn1c(=O)c(-c2ccc(OC)cc2)nc2cnc(N3CCNCC3)nc21
inactive: Potency [14] > 11.4 µM | Potency [4] > 9.22 µM | Potency [5] > 46 µM | outcome [6] | Potency [7] | Potency [17] | Potency [11] | Potency [18]
active: Potency [15] 6.31 µM

FC(F)(F)c1ccccc1-c1nc(N2CCNCC2)c2ccccc2n1
21.9%: max response [16, 25]
inactive: Potency [14] > 11.4 µM | activity change, negative = inhibition [1] 6.77% | activity, negative = inhibition [3] 11.2% | Potency [4] > 46 µM | Potency [5] > 46 µM | outcome [6] | Potency [7] | outcome [19] | outcome [20] | activity change, negative = inhibition [16] 7.02% | Potency [10]
13.7%: max response [16, 24]
active: Potency [15] 10 µM | Potency [18] 20 µM

COCCn1c(=O)c(CCc2ccccc2)nc2cnc(OC)nc21
active: Potency [15] 10 µM | Potency [21] 794 nM
inactive: Potency [14] > 11.4 µM | activity change, negative = inhibition [1] -6.75% | activity change, negative = inhibition [2] -10.3% | activity, negative = inhibition [3] -4.28% | Potency [4] > 9.22 µM | Potency [5] > 46 µM | outcome [6] | Potency [17] | Potency [11]

Cc1ccccc1-c1nc(NC2CCNCC2)c2ccccc2n1
inactive: Potency [14] > 11.4 µM | activity change, negative = inhibition [1] 19.1% | activity change, negative = inhibition [2] 0.36% | activity, negative = inhibition [3] -7.16% | Potency [4] > 46 µM | Potency [5] > 46 µM | outcome [6] | Potency [7] | outcome [19] | activation [22] 12.4% | outcome [20]
active: Potency [15] 20 µM | Potency [18] 31.6 µM

COc1ccc(CNc2ncnc3ccc(-c4cccc(C#N)c4)cc23)c(OC)c1
inactive: activity change, negative = inhibition [2] 16.5% | activity, negative = inhibition [3] -11.5% | Potency [4] > 46 µM | Potency [5] > 46 µM | outcome [6] | Potency [17] | activity change, negative = inhibition [16] -0.414% | Potency [9] | Potency [10]
-6.85%: max response [16, 24]
active: Potency [15] 3.16 µM | Potency [23] 1.58 µM | Potency [18] 28.2 µM
-11.4%: max response [16, 25]
